Screen size: about 310,000 compounds; about 14,000 (4.5%) showed an effect of 50% or more. The effect is printed as a negative number. The sample holds strong results, similar compounds and a random draw of the others, so the mix is not that of the screen.
biological target: human ether-à-go-go-related gene (hERG) potassium channel (human, UniProt Q12809); test: primary screen, population patch clamp on CHO cells stably expressing hERG; higher = less effect of the substance
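Also: peak tail current of the secondary pulse compared with the same well before compound.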

Chain of human ether-à-go-go-related gene (hERG) potassium channel (Q12809 whole entry, looked up): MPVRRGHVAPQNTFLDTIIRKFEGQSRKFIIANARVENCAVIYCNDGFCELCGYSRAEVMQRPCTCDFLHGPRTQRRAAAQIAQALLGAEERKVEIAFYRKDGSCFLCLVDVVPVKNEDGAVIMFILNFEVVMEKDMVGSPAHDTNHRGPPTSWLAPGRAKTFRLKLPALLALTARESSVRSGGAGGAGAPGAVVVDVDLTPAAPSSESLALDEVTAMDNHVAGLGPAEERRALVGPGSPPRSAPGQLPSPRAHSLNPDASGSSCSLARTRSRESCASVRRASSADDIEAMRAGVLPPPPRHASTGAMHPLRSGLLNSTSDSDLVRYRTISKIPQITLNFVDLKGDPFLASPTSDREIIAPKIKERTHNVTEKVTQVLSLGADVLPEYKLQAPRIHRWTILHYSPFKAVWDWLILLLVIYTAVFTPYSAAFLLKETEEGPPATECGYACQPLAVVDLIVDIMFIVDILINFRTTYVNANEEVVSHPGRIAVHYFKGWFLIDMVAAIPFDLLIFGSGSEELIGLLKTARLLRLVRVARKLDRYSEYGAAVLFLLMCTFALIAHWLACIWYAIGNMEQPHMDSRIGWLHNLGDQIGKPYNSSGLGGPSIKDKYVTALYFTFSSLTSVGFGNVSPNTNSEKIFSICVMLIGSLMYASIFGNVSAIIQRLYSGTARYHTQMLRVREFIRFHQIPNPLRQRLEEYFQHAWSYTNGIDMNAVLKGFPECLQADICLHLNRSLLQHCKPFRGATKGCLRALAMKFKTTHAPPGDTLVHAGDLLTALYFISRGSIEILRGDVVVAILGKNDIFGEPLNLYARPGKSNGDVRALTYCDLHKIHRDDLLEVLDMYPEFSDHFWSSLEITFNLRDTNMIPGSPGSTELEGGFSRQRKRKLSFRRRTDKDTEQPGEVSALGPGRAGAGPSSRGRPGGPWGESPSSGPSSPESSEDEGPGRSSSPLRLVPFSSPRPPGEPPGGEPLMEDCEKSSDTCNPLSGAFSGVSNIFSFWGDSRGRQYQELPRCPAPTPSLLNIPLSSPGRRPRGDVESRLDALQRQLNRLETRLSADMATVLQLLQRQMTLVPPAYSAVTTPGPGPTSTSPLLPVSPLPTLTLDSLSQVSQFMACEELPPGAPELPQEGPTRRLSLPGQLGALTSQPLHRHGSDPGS

Row | SMILES | hERG current change (%, negative = inhibition) at 10uM
1 | Cc1cc(C)c2sc(N(CCN(C)C)C(=O)c3c(F)cccc3F)nc2c1.Cl | -2.23%
2 | O=C(CN1CCN(Cc2ccccc2)C1=O)NCCCN1CCOCC1 | 5.12%
3 | COc1ccccc1CNC(=O)CCC(=O)N1C[C@H]2C[C@@H](C1)c1cccc(=O)n1C2 | -5.65%
4 | COc1ccc(C2CC(c3ccccc3)=NN2S(=O)(=O)c2ccccc2)cc1 (centres unmarked) | 14.8%
5 | C=C(C)c1cccc(C(C)(C)NC(=O)N2CCN(c3ncccn3)CC2)c1 | 0.0429%
6 | O=c1cc(-c2ccc(O)c(-c3c(O)cc(O)c4c(=O)cc(-c5ccc(O)cc5)oc34)c2)oc2cc(O)cc(O)c12 | -7.09%
7 | COC(=O)CCC(=O)NNC(=O)c1cccc(Cl)c1 | 16.4%
8 | Cl.Fc1ccc(OCCCCN2CCOCC2)cc1 | -4.81%
9 | Fc1ccc(CNc2ccc(N3CCN(Cc4ccccc4)CC3)cc2)cc1 | -30.1%
10 | CCN(CC)S(=O)(=O)c1ccc(OC(C)C)nc1 | -1.16%
11 | COc1ccc(OC)c(Nc2nc(NCc3ccco3)c3ccccc3n2)c1.Cl | -12.2%
12 | O=C1CC(c2ccccc2)CC2=C1C=Nc1ccccc1N2 (centres unmarked) | -61%
13 | O=C(COc1ccc(/C=C\[N+](=O)[O-])cc1)N1CCOCC1 | -17.7%
14 | C=CCc1ccc(OCC(O)CN2CCN(Cc3ccccc3)CC2)c(OC)c1.Cl (centres unmarked) | -77%
15 | Cc1ccccc1NCN1C(=O)C2C3C=CC(C3)C2C1=O (centres unmarked) | 6.34%
16 | CN(C)C(CNC(=O)c1ccc2ccccc2n1)c1ccccc1 (centres unmarked) | 11.1%
17 | CC(=O)Nc1ccc(NC(=O)CSc2nnc3ccc(-c4ccc(F)cc4)nn23)cc1 | 16.8%
18 | O=C(c1cccs1)N(C(=O)c1cccs1)c1ccccn1 | 9.68%
19 | CC(C)N(CCc1ccncc1)C(=S)Nc1cccc(Cl)c1 | -71.3%
20 | O=C(Nc1nc2ccccc2n1CCN1CCOCC1)c1ccccc1 | -6.69%
21 | Cc1c(C#N)c2ccccc2n1CC(=O)NCC1CCCO1 (centres unmarked) | 16.8%
22 | COc1ccc(CN2C(=O)C(C)S/C2=N/N=C/c2ccco2)cc1 (centres unmarked) | 6.37%
23 | CCOC(=O)C1(CCOC)CCN(Cc2ccc(C3CCCCO3)s2)CC1 (centres unmarked) | -21.4%

Row | SMILES | hERG current change (%, negative = inhibition) at 10uM
24 | Cn1c(=O)n(C)c2cc([N+](=O)[O-])c(N3CCN(C(=O)c4ccc(F)cc4)CC3)cc21 | -44%
25 | COc1cc(OC)cc(C(=O)NCC2CCCN(Cc3ccc(SC)cc3)C2)c1 (centres unmarked) | -72.3%
26 | C/C(=N\OCC(=O)O)c1ccc(Cl)cc1 | 13.5%
27 | CC(NCCOc1ccccc1F)C(=O)Nc1ccc(S(N)(=O)=O)cc1 (centres unmarked) | 13.4%
28 | CCCC(=O)N1CCN(Cc2ccc3c(c2)OCO3)CC1 | -3.83%
29 | COc1ccc(C(=O)CC(=O)C(=O)NCCc2cccc(C)c2)cc1 | 7.31%
30 | COc1ccccc1Nc1nc(N)nc(CN2CCCCCC2)n1 | -57.7%
31 | COc1ccccc1NC(=O)c1ccc(Cl)c(S(=O)(=O)NCc2ccco2)c1 | -37.7%
32 | COc1ccc(C2/C=C\CN(C(=O)c3ccccc3)[C@H](Cc3ccccc3)C(=O)N2Cc2ccc(F)cc2)cc1 (some centres unmarked) | 17%
33 | CCc1cccc(N(C(=O)c2csnn2)C(C(=O)NC(C)(C)C)c2ccccn2)c1 (centres unmarked) | 1.65%
34 | CC1CCCCN1CCCNC(=O)c1cc(Br)c(Br)[nH]1 (centres unmarked) | -64.9%
35 | O=C1NC(=O)/C(=C\c2cn(CC(=O)N3CCOCC3)c3ccccc23)S1 | 11.7%
36 | Cn1c(-c2ccccc2)cnc1SCc1nc2ccccc2c(=O)[nH]1 | -59.9%
37 | c1ccn2cc(-c3ccc4c(c3)OCCO4)nc2c1 | 1.08%
38 | Cc1csc(NC(=O)CSc2ccc(-c3ccccn3)nn2)n1 | -73.6%
39 | COc1ccc(NC(=O)/C(C#N)=C\c2ccc(OCc3ccc(C(=O)O)cc3)c(OC)c2)cc1 | 3.69%
40 | CC1Cc2nc(SCC(=O)Nc3nccs3)n(Cc3ccccc3)c(=O)c2S1 (centres unmarked) | 2.84%
41 | COc1ccc(OCC(O)CN2CCc3ccccc3C2)cc1.Cl (centres unmarked) | -33.1%
42 | Cc1cc(C(=O)N2CCN(c3ccc([N+](=O)[O-])cc3)CC2)co1 | -75.5%
43 | CCn1c(CCC(=O)N(C)CC(=O)Nc2cccc(F)c2)nc2cc(S(=O)(=O)N(C)C)ccc21 | -19.3%
44 | CCCCNC(=O)c1sc2nc(C)cc(COC)c2c1-n1cccc1 | -10.7%
45 | CCOc1ccc(CCNC(=O)Cn2cccc2C(=O)c2ccccc2)cc1OCC | -2.85%
46 | Cc1ccc(CSc2ccc3nnc(-c4cccnc4)n3n2)cc1 | -79.3%

Row | SMILES | hERG current change (%, negative = inhibition) at 10uM
47 | O=C1CN(O)C=C2N=c3ccccc3=C2N1c1ccc([N+](=O)[O-])cc1 | -26.6%
48 | O=C(N/N=C(\c1ccccc1)c1cccnc1)c1cc(O)ccc1O | 16.4%
49 | O=C(NCCO)c1ccc2[nH]c3c(c2c1)CCCC3 | -0.0914%
50 | O=C(CCn1c(=O)[nH]c2ccccc2c1=O)N1CCN(c2cccc(C(F)(F)F)c2)CC1 | -43%
51 | CC(C)CNS(=O)(=O)c1ccc(CCC(=O)N2CCCC2)cc1 | 24.4%
52 | Cl.O=C(NCCCN1CCOCC1)C(=O)c1c[nH]c2ccccc12 | -3.03%
53 | COc1ccc(NC(=O)C(NC(=O)CC2NC(=O)NC2=O)c2ccccc2)cc1 (centres unmarked) | -2.49%
54 | CCC(C)(C)c1ccc(O)cc1 | 6.62%
55 | O=[N+]([O-])c1ccc(N2CCN(Cc3ccncc3)CC2)cc1 | -64.8%
56 | CCOc1ccccc1NC(=O)CSc1nnc2ccc(-c3ccccn3)nn12 | 2.41%
57 | Cc1sc2ncnc(NCC(c3ccco3)N(C)C)c2c1C.O=C(O)C(=O)O (centres unmarked) | -33.7%
58 | COc1ccc(-c2csc(N(CCCN(C)C)C(=O)c3ccc(Br)cc3)n2)cc1.O=C(O)C(=O)O | -44%
59 | O=C(COc1ccc(-c2ccccc2)cc1)N1CCN(C(=O)c2cccs2)CC1 | -41.8%
60 | CN(CC(=O)NCc1cccs1)S(=O)(=O)c1cccc2nsnc12 | 0.981%
61 | C=CCCC(=O)Nc1nc(C)c(-c2csc(Nc3ccccc3OC)n2)s1 | 3.6%
62 | COc1ccc(N(CC(=O)N2CCc3ccccc32)S(=O)(=O)c2c(C)n[nH]c2C)cc1 | -18.6%
63 | COCCN(Cc1cc2ccc(C)c(C)c2nc1Cl)C(=O)N1CCOCC1 | -11%
64 | CCOc1ccccc1C(=O)Nc1cc(Cl)ccc1O | 14.7%
65 | Cc1ccc(C)c(OCC(=O)N2CCN(Cc3ccc4c(c3)OCO4)CC2)c1 | -23.3%
66 | COc1ccc(Nc2c3c(nc4ccccc24)CCC3)c(OC)c1 | -64.7%
67 | OC(COc1ccccc1)CN1CCN(C(c2ccccc2)c2ccccc2)CC1 (centres unmarked) | -69.6%
68 | CCOC(=O)c1c(C)n(C)c2ccc(O)c(CN3CCC(C)CC3)c12 | -23.2%
69 | Fc1ccc(N2N=C(c3cccs3)CC2c2ccccc2)cc1 (centres unmarked) | 8.89%

Row | SMILES | hERG current change (%, negative = inhibition) at 10uM
70 | COc1cc2ccccc2cc1C(=O)N1CCCC(C(F)(F)F)C1 (centres unmarked) | -14.3%
71 | CCc1cc(C(=O)Cc2ccc(F)cc2)c(O)cc1O | -12.7%
72 | O=S(=O)(c1ccc(SCc2ccc(Cl)cc2)nc1)N1CCCC1 | -8.21%
73 | CC(=O)Nc1ccc(CN2CCCC(C(=O)c3cccc(C(F)(F)F)c3)C2)cc1 (centres unmarked) | -20.7%
74 | O=C(OCn1ncc(Br)c(Br)c1=O)c1c(F)cccc1F | 14.9%
75 | O=C(Nc1cc(C(F)(F)F)ccc1N1CCOCC1)c1cnccn1 | -2.15%
76 | Cc1ccc(NC(=O)c2sc3nc(N4CCOCC4)c4c(c3c2N)CC(C)(C)OC4)cc1 | 5.7%
77 | CCOC(=O)c1c(N)nn(C(=O)C(C)C)c1-c1ccc(OC)cc1 | 22.1%
78 | O=C([O-])c1ccccc1-[n+]1c(-c2ccccc2)cc(-c2ccccc2)cc1-c1ccccc1 | -3.82%
79 | COCCn1c(C)cc(C(=O)CSc2nnc(C3CC3)n2C2CC2)c1C | 5.4%
80 | CCc1cc(=O)oc2c(C)c(OCC(=O)NCCCn3ccnc3)ccc12 | -45.9%
81 | O=C(Cn1nnc(-c2ccccc2F)n1)Nc1ccc2c(c1)OCCO2 | 11.3%
82 | O=C(Nc1ccc2nsnc2c1)N1CCCCC1 | 22.2%
83 | CCCCOc1ccc(C(O)(CCN2CCOCC2)c2ccccc2)cc1.Cl (centres unmarked) | -21.7%
84 | O=C(OCc1ccc([N+](=O)[O-])cc1)C1CCN(S(=O)(=O)c2ccccc2)CC1 | -37.3%
85 | CC(=O)c1cccc(N2C(=O)C3C4CCC(C4=C(C)C)C3C2=O)c1 (centres unmarked) | 21.1%
86 | Cl.OCCNc1nc(Nc2ccc(Cl)c(Cl)c2)nc2ccccc12 | 14.5%
87 | CC1CN(c2ccc(C(F)(F)F)cc2[N+](=O)[O-])CCN1S(C)(=O)=O (centres unmarked) | -56.9%
88 | CSc1cccc(CN2CCC(CO)(Cc3cccc(C(F)(F)F)c3)CC2)c1 | -64.4%
89 | Cc1cc(Br)ccc1OCCCCN1CCCCC1.O=C(O)C(=O)O | -78.9%

Source: PMC4336329 (PLoS ONE, 2015)
